Data as given in PubChem BioAssay (Tox21).
Where “and” joins values, the source holds several entries; their conditions need not be identical. Equal values may be shown once. Results filed as inconclusive are left out. Where a call stands in place of a potency, no number is given. A number with no mark means an inactive call. Calls of active or inactive are those of the source. Calls follow the shape of the dose curve; as a rule, active = well fitted inhibition curve with a large enough effect in the repeat runs; inconclusive = weak or mixed curves; inactive = flat fitted curve, though single readings scatter.

Target: Luciferin 4-monooxygenase (Photinus pyralis) (UniProt P08659)
Assay: qHTS assay to identify small molecule inhibitors of firefly luciferase (AID 1224835); also: nearly all actives have a fitted effect of over 25% in size
Conditions: purified P. pyralis luciferase, luminescence inhibition; series mostly up to 115 µM; activity change, negative = inhibition: at the top concentration
From the text: U.S. Tox21 Program National Center for Advancing Translational Sciences [NCATS] NIH Chemical Genomics Center [NCGC] U.S. Environmental Protection Agency [EPA] National Institutes of Environmental Health Sciences [NIEHS] National Toxicology Program [NTP] U.S. Food and Drug Administration [FDA] Tox21 Assay Overview: Firefly (Photinus pyralis) luciferase is one of the most commonly used transcriptional reporters. Firefly luciferase reporter-gene assays are generally considered one of the most sensitive assay types (Wood, 1995; Wood, 1998). However, it was initially observed, in 1991, by Thompson et al., that compounds that resemble the substrates of firefly luciferase (FLuc) can act as competitive inhibitors of the enzyme, and that these compounds, upon interaction with luciferase in the cell, can actually stabilize the protein and increase its half-life. Previous profiling work by other groups to determine the prevalence of compounds that affect FLuc enzymatic activity (PubChem AID 411) identified that ~3% of the MLSMR library (then at ~72K) inhibited FLuc. […] Thus the Tox21 10K library is profiled for activity against FLuc using a biochemical assay of purified FLuc and KM concentrations of FLuc substrates (D-luciferin and ATP).
These assay plates were then treated with 23nL of compound or DMSO using a Kalypsys pin tool, which allows for delivery of a 6-point interplate titration of each compound to the assay plate (quantitative HTS.) 1 uL of firefly luciferase mix (containing 50 mM Tris acetate, pH 7.6, 0.04 uM P. pyralis luciferase, 0.01% Tween, 0.05% BSA and dH2O) was then delivered by FRD to each well. Luciferase activity was then measured using a ViewLux CCD imager.
Potency is read from the fitted curve at half-maximal effect.

Chain of Luciferin 4-monooxygenase (Photinus pyralis) (P08659 whole entry, looked up): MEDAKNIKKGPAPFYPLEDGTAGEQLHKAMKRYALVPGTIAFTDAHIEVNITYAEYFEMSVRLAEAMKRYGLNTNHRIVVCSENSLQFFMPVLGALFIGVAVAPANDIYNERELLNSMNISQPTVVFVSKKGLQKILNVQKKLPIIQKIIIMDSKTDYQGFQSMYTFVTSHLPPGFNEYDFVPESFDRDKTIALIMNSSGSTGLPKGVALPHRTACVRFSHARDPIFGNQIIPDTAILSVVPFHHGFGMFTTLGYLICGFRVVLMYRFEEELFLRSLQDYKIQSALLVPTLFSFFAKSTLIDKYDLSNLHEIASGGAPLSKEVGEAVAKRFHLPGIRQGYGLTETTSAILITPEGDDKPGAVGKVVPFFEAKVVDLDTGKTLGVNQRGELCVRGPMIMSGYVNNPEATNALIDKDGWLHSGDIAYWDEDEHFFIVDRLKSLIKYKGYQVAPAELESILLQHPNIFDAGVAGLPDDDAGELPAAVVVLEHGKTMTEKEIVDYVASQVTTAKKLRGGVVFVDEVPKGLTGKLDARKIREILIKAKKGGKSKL

| SMILES | Potency | activity change, negative = inhibition |
| --- | --- | --- |
| CCN(N=O)C(N)=O | inactive |  |
| C=CC(=O)OCCO | inactive |  |
| C=CCc1ccc2c(c1)OCO2 | inactive |  |
| O=[N+]([O-])c1ccc(O)c([N+](=O)[O-])c1 | inactive |  |
| Cc1ccc2c(c1N)C(=O)c1ccccc1C2=O | 3.95 µM (active) and 5.64 µM (active) |  |
| O=P(O)(O)CCCl | inactive |  |
| CC(C)N(C(=O)SCC(Cl)=C(Cl)Cl)C(C)C | inactive |  |
| CCCCC(CC)COC(=O)c1ccc(C(=O)OCC(CC)CCCC)c(C(=O)OCC(CC)CCCC)c1 (stereo not given) | inactive |  |
| NCc1cccnc1 | inactive |  |
| O=[N+]([O-])c1c(Cl)c(Cl)c(Cl)c(Cl)c1Cl | inactive |  |
| O=c1oc2ccccc2c(O)c1C(CC(O)c1ccc(-c2ccc(Br)cc2)cc1)c1ccccc1 (stereo not given) |  | 1.38% [at 52.9 µM] |
| c1cc(OCC2CO2)ccc1Cc1ccc(OCC2CO2)cc1 (stereo not given) | inactive |  |
| CCOC(=O)C(C)OC(=O)c1cc(Oc2ccc(C(F)(F)F)cc2Cl)ccc1[N+](=O)[O-] (stereo not given) | inactive |  |
| C1=Cc2cccc3cccc1c23 | inactive |  |
| CC(C)Oc1cc(-n2nc(C(C)(C)C)oc2=O)c(Cl)cc1Cl | inactive |  |
| C=C(C)[C@H]1Cc2c(ccc3c2O[C@@H]2COc4cc(OC)c(OC)cc4[C@@H]2C3=O)O1 | inactive |  |
| CCC(C)(c1ccc(O)cc1)c1ccc(O)cc1 | inactive |  |
| CCCCCCOC(=O)c1ccccc1C(=O)OCCCCCC | inactive |  |
| CNC(=O)Oc1cccc2c1OC(C)(C)O2 | inactive |  |
| CCOP(=S)(OCC)O/N=C(\C#N)c1ccccc1 | inactive |  |

| SMILES | Potency | activity change, negative = inhibition |
| --- | --- | --- |
| CCC(=O)O[C@H]1CC[C@H]2[C@@H]3CCC4=CC(=O)CC[C@]4(C)[C@H]3CC[C@]12C | inactive |  |
| Brc1ccc(Oc2cc(Br)c(Br)cc2Br)c(Br)c1 |  | 6.13% |
| CC(C)(OOC(C)(C)c1ccccc1)c1ccccc1 | inactive |  |
| O=C(O)CC[N+](=O)[O-] | inactive |  |
| CC(C)=CC1C(C(=O)OCc2coc(Cc3ccccc3)c2)C1(C)C (stereo not given) | inactive |  |
| Nc1cccnc1 | inactive |  |
| Nc1ccc(-c2ccc(N)c(N)c2)cc1N | 35.5 µM (active) |  |
| O=C1C=CC(=O)C=C1 | 31.9 µM (active) and 22.4 µM (active) |  |
| CCC(C)(C)c1ccc(O)cc1 | 40.4 µM (active) and 63.3 µM (active) |  |
| O=C(CCl)c1ccccc1 | inactive |  |
| N#CC(Br)Br |  | 4.94% |
| c1ccc(NNc2ccccc2)cc1 | 25.4 µM (active) and 17.8 µM (active) |  |
| CNC(=O)N(C)c1nnc(C(C)(C)C)s1 | inactive |  |
| CC(C)C(=O)OCC(C)(C)C(OC(=O)C(C)C)C(C)C (stereo not given) | inactive |  |
| CC(C)(C)c1ccccc1O |  | -6.31% |
| Oc1cc(Cl)ccc1Cl | inactive |  |
| Cc1cccc(N)c1N | 30.6 µM (active) |  |
| CCCCCc1cc(O)cc(O)c1 | 63.6 µM (active) and 39.9 µM (active) |  |
| O=S(=O)(Oc1ccc(Cl)cc1)c1ccc(Cl)cc1 | inactive |  |
| C=CCN(CC=C)C(=O)C(Cl)Cl | inactive |  |
